According to PubChem BioAssay:
A number with no mark means an inactive call. For some assays here: Entries with a potency or affinity are not part of this list. Calls of active or inactive are those of the source. Unless noted, how the calls were made is not given here.

Key:
[1] = antimalarial activity against Dd2 strain (AID 2302;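 active means growth inhibition above 50% at the single 2 µM test dose, taken to imply half-maximal potency below 2 µM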;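 further: 0% = DMSO untreated growth and 100% = chloroquine plus artemisinin killed control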); conditions: P. falciparum Dd2 in RBCs, LDH growth readout, 72 h; at 2 µM; stronger effect = higher value
[2] = human hepatoma cell viability loss – ATP luminescence, cytotoxicity control for P. falciparum antimalarial project, primary screen (AID 2303;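 active means inhibition above 50%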;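 further: 0% = DMSO wells and 100% = digitonin-killed cells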); conditions: HepG2 viability, 24-48 h, at 10 µM, stronger effect = higher value
[3] = target: L-lactate dehydrogenase (Plasmodium falciparum (isolate CDC / Honduras)) (UniProt Q27743); test: PfLDH activity inhibition – cell lysate, 3D7 strain, counter-screen for P. falciparum growth inhibition project (AID 2304);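 further: 0% = vehicle and 100% = reference inhibitor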; conditions: P. falciparum 3D7 crude extract, LDH APAD/NBT absorbance; at 2 µM; stronger effect = higher value
[4] = inhibition of 3D7 malaria parasite growth – strain 3D7 (AID 2306);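 further: 0% = DMSO wells and 100% = chloroquine plus artemisinin control wells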; conditions: P. falciparum 3D7 erythrocytic growth, LDH absorbance, 72 h; at 2 µM; stronger effect = higher value
[5] = target: Calcium-dependent protein kinase 1 (Plasmodium falciparum (isolate 3D7)) (UniProt P62344); test: PfCDPK1 kinase inhibitors, biochemical, TCAMS library (AID 1159585; cut-off not given, nearly all actives have IC50 up to about 0.98 µM;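 further: inhibitors leave more ATP so luminescence rises with inhibition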); conditions: recombinant PfCDPK1, Kinase-Glo ATP depletion luminescence
[6] = target: Plasmodium falciparum protein kinase 6 (PK6, PF3D7_1337100) (UniProt Q8IDW1); test: PfPK6 kinase inhibitors, biochemical, TCAMS library (AID 1159586); conditions: recombinant PfPK6, Kinase-Glo ATP depletion luminescence
[7] = target: Protein kinase 7 (PK7), Plasmodium falciparum 3D7 (PF3D7_0213400) (UniProt Q7YTF7); test: inhibition of Plasmodium PK7 catalytic activity – biochemical, TCAMS antimalarial set, Kinase-Glo luminescence (AID 1159587); conditions: recombinant PfPK7, Kinase-Glo ATP depletion luminescence
[8] = target: Calcium-dependent protein kinase 4 (Plasmodium falciparum (isolate 3D7)) (UniProt Q8IBS5); test: PfCDPK4 kinase inhibitors, biochemical, TCAMS library (AID 1159588; cut-off not given, nearly all actives have IC50 up to about 0.91 µM); conditions: recombinant PfCDPK4, Kinase-Glo ATP depletion luminescence
Sequence of Calcium-dependent protein kinase 4 (Plasmodium falciparum (isolate 3D7)) (Q8IBS5 whole entry, looked up): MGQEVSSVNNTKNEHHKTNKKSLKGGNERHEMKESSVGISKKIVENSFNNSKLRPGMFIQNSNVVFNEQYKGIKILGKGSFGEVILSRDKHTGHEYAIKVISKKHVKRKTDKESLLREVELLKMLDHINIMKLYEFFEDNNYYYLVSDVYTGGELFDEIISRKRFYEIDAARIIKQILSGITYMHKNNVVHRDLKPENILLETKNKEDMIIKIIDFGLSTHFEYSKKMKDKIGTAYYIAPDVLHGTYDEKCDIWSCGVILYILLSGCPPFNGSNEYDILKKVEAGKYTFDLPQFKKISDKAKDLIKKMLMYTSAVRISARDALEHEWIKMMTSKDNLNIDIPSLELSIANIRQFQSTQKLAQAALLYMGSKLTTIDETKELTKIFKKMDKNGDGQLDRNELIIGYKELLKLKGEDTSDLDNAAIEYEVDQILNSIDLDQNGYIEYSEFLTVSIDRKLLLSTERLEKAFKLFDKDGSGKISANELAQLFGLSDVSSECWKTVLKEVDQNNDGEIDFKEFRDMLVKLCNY

Sequence of Plasmodium falciparum protein kinase 6 (PK6, PF3D7_1337100) (Q8IDW1 1-305): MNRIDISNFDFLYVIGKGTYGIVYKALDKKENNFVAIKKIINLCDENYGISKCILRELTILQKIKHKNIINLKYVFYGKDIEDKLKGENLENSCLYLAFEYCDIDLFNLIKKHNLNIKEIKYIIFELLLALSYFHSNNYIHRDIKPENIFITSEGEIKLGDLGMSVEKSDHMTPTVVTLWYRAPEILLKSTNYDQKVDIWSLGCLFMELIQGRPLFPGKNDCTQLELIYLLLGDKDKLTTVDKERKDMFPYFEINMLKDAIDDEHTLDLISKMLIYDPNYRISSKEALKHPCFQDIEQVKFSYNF
Sequence of Protein kinase 7 (PK7), Plasmodium falciparum 3D7 (PF3D7_0213400) (Q7YTF7 1-343): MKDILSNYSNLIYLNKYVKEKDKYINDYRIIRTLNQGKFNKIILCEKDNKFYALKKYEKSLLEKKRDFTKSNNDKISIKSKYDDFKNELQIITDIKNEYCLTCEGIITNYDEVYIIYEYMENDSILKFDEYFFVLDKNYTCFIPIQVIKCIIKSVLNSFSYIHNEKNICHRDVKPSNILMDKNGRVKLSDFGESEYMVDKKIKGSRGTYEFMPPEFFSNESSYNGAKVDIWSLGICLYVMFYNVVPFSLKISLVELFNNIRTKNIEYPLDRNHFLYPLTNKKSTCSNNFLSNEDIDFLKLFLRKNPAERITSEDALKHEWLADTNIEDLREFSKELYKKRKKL
Sequence of L-lactate dehydrogenase (Plasmodium falciparum (isolate CDC / Honduras)) (Q27743 whole entry, looked up): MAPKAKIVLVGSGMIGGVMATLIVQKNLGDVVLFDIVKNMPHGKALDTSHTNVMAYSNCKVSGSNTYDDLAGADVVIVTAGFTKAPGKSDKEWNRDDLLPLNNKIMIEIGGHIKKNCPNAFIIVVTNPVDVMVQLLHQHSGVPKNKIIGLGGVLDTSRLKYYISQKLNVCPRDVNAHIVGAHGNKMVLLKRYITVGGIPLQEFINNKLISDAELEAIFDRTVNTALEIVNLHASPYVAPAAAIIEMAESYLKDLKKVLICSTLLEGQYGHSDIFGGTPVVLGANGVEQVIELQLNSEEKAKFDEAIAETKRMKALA
Sequence of Calcium-dependent protein kinase 1 (Plasmodium falciparum (isolate 3D7)) (P62344 whole entry, looked up): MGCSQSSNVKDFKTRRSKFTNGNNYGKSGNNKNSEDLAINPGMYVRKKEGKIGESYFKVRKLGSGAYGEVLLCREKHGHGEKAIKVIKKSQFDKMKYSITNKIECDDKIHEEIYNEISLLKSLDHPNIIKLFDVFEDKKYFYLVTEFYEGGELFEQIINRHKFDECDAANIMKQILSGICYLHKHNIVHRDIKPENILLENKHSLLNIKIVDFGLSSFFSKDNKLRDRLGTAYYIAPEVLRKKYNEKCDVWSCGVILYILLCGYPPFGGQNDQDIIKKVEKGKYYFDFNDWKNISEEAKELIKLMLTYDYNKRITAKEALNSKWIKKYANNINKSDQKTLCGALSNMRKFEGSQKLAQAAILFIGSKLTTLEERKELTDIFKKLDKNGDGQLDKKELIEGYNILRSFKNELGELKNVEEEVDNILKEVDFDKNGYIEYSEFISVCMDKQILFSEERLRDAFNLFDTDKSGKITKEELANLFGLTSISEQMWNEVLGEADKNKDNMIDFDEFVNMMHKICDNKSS

| SMILES | growth inhibition [1] | inhibition [2] | inhibition [3] | growth inhibition [4] | outcome [5] | outcome [6] | outcome [7] | outcome [8] |
| --- | --- | --- | --- | --- | --- | --- | --- | --- |
| Cc1cc(NC(=O)Nc2ccc3ccn(C)c3c2)c2ccccc2n1 | 69% (active) | 11% | -1% | 102% (active) | inactive | inactive | inactive | inactive |
| COCCNCc1ncsc1-c1ccc2c(Nc3cc(O)ccc3C)ccnc2c1 | 40% | 9% | 6% | 101% (active) | inactive | inactive | inactive | inactive |
| CC1CCC(NCc2ccc3c(CNC4CCC(C)CC4)c(O)ccc3c2O)CC1 (stereo not given) | 99% (active) | 4% | -2% | 101% (active) | inactive | inactive | inactive | inactive |
| CS(=O)(=O)Nc1ccc2[nH]cc(C3CCN(CCCCCNC(=O)/C=C/c4ccc(Cl)c(Cl)c4)CC3)c2c1 | 0% | 1% | 5% | 101% (active) | inactive | inactive | inactive | inactive |
| COc1cccc2c(NCCNc3ccnc4c(OC)cccc34)ccnc12 | 86% (active) | 11% | 0% | 93% (active) | inactive | inactive | inactive | inactive |
| COc1ccc2nc3cc(Cl)ccc3c(Nc3ccc(C(=O)O)cc3)c2c1 | 95% (active) | -7% | 6% | 94% (active) | inactive | inactive | inactive | inactive |
| N/C(=N/C(=NCCCCCCN=C(/N=C(/N)Nc1ccc(Cl)cc1)N1CCCCC1)N1CCCCC1)Nc1ccc(Cl)cc1 | 98% (active) | -7% | 0% | 100% (active) | inactive | inactive | inactive | inactive |
| CN(C)CCCNCc1ccc(-c2ccc(F)c(Cl)c2)o1 | 69% (active) | 29% | -7% | 93% (active) | inactive | inactive | inactive | inactive |
| COc1ccc2c(NN=Cc3cccnc3)cc(C)nc2c1 | 12% | -4% | -2% | 85% (active) | inactive | inactive | inactive | inactive |
| CCNc1cc(C)nc(Nc2ccc(C)cc2)n1 | 85% (active) | 12% | 3% | 102% (active) | inactive | inactive | inactive | inactive |
| COCCN1CCC(CN(C)CC(C)(C)c2nc(-c3ccc(Cl)c(O)c3)c(-c3ccncc3)[nH]2)CC1 | 10% | -8% | -2% | 94% (active) | inactive | inactive | inactive | inactive |
| O=C(Cc1cnc[nH]1)Nc1ccc(-c2cccc(-c3nc4ccc(C(F)(F)F)cc4[nH]3)c2)cc1 | 95% (active) | 20% | -8% | 101% (active) | inactive | inactive | inactive | inactive |
| COCCNCc1cccc(-c2ccc(CNC3CCN(Cc4ccccc4)CC3)cc2)c1 | 97% (active) | 34% | -7% | 100% (active) | inactive | inactive | inactive | inactive |
| C[C@@H](Oc1cc(-n2cnc3ccc(NC(=O)CCN4CCCCC4)cc32)sc1C(N)=O)c1ccccc1Cl | 60% (active) | 36% | 3% | 101% (active) | inactive | inactive | inactive | inactive |
| Cc1ccc(O)cc1Nc1c(C(N)=O)cnc2ccc(-c3cncs3)cc12 | 99% (active) | 21% | 3% | 100% (active) | inactive | inactive | inactive | inactive |
| COc1cccc2c(NN=Cc3ccc(Cl)cc3)ccnc12 | 39% | 26% | 5% | 99% (active) | inactive | inactive | inactive | inactive |
| Clc1ccc(NC(=NCCCCCCCN=C(Nc2ccc(Cl)cc2)Nc2ccc(Cl)cc2)Nc2ccc(Cl)cc2)cc1 | 99% (active) | 100% (active) | 0% | 101% (active) | inactive | inactive | inactive | inactive |
| CCOc1ccc(Nc2ccc3nonc3c2S(=O)(=O)Nc2ccc(OCC)cc2)cc1 | 93% (active) | 6% | -2% | 100% (active) | inactive | inactive | inactive | inactive |
| O=C(Nc1cccc(-c2ccc(-c3nc4ccc(F)cc4[nH]3)s2)c1)c1cccnc1 | 72% (active) | 46% | -5% | 100% (active) | inactive | inactive | inactive | inactive |
| CCNc1cc(C(=O)N[C@@H](Cc2ccccc2)[C@H](O)CNCCc2cc(OC)cc(OC)c2)cc(N2CCCCS2(=O)=O)c1 | 28% | 3% | 0% | 89% (active) | inactive | inactive | inactive | inactive |

| SMILES | growth inhibition [1] | inhibition [2] | inhibition [3] | growth inhibition [4] | outcome [5] | outcome [6] | outcome [7] | outcome [8] |
| --- | --- | --- | --- | --- | --- | --- | --- | --- |
| COCCn1c(C)nc2ccccc2c1=O | 67% (active) | -3% | -3% | 89% (active) | inactive | inactive | inactive | inactive |
| O=C(N[C@@H]1C[C@H]1c1ccccc1)N(CCCn1ccnc1)Cc1csc(-c2ccc(CNCc3ccccc3)cc2)n1 | 20% | 6% | 2% | 96% (active) | inactive | inactive | inactive | inactive |
| CCNc1cc(C(=O)N[C@@H](Cc2ccccc2)[C@H](O)CNCC(C)C)cc(N2CCCC2=O)c1 | 97% (active) | 16% | 3% | 98% (active) | inactive | inactive | inactive | inactive |
| CC1(C)N=C(N)NC(NOCCCCCCONC2=NC(C)(C)N=C(N)N2)=N1 | 98% (active) | 34% | -4% | 95% (active) | inactive | inactive | inactive | inactive |
| c1ccc(CN2CCC(NCc3ccccc3-c3cccc(CNC4CCCC4)c3)CC2)cc1 | 59% (active) | 35% | 6% | 101% (active) | inactive | inactive | inactive | inactive |
| CS(=O)(=O)N1CC2(CCN(CCC(NC(=O)Nc3ccccc3)c3ccc(Cl)c(Cl)c3)CC2)c2ccccc21 (stereo not given) | 72% (active) | 23% | 5% | 99% (active) | inactive | inactive | inactive | inactive |
| O=C(COC(=O)c1cccc(S(=O)(=O)N2CCc3ccccc32)c1)NNC(=O)c1cccs1 | 4% | 4% | 3% | 96% (active) | inactive | inactive | inactive | inactive |
| CC(C)c1ccc(CN2CCC(CNC(=O)c3cc(-c4ccccc4F)cs3)C2)cc1 (stereo not given) | 29% | 32% | 5% | 101% (active) | inactive | inactive | inactive | inactive |
| CC(C)(C)c1ccc(NC(=O)c2cccc(CN3CCCN(Cc4cccc(C#N)c4)CC3)c2)cc1 | 12% | 39% | 4% | 97% (active) | inactive | inactive | inactive | inactive |
| CCOc1ccc(C(=O)Nc2cc(Br)c3c(c2)CNCC3)cc1Cl | 8% | 13% | 5% | 92% (active) | inactive | inactive | inactive | inactive |
| OC(CNC1CCCCC1)Cn1c2ccc(I)cc2c2cc(I)ccc21 (stereo not given) | 93% (active) | 10% | 2% | 100% (active) | inactive | inactive | inactive | inactive |
| N#Cc1ccc2c(c1)CN(C1CCC(NC(=O)C3=Cc4cc(Cl)ccc4OC3)CC1)CCC2 (stereo not given) | 8% | -5% | 2% | 93% (active) | inactive | inactive | inactive | inactive |
| NC(=O)c1ccccc1OCC(=O)Nc1cccc(-c2ccc(-c3nc4ccc(C(F)(F)F)cc4[nH]3)cc2)c1 | 17% | 58% (active) | -2% | 92% (active) | inactive | inactive | inactive | inactive |
| CN(C)c1ccc(-c2csc(C(=O)NC3CCCCN(CCC(C)(C)C)C3)c2)cc1 (stereo not given) | 68% (active) | 10% | 4% | 91% (active) | inactive | inactive | inactive | inactive |
| Cc1cc(C)nc(-n2[nH]c(C)c(Cc3ccc(C(C)(C)C)cc3)c2=O)n1 | 61% (active) | -9% | -1% | 88% (active) | inactive | inactive | inactive | inactive |
| O=C(NCCCN1CCN(c2cccc(Cl)c2)CC1)c1ccc(-c2nc3cc(Cl)c(Cl)cc3[nH]2)c(F)c1 | 72% (active) | 3% | 2% | 101% (active) | inactive | inactive | inactive | inactive |
| CC(CN1CCN(C)CC1)C(=O)Nc1cccc(-c2cccc(-c3nc4ccccc4[nH]3)c2)c1 (stereo not given) | 19% | 23% | -3% | 88% (active) | inactive | inactive | inactive | inactive |
| COc1cc(F)c2ncc(Cl)c(C(O)CN3CCC(NC(=O)c4ccc5c(c4)NC(=O)CS5)CC3)c2c1 (stereo not given) | 68% (active) | 15% | 1% | 98% (active) | inactive | inactive | inactive | inactive |
| Cc1[nH]nc2ccc(-c3cc(OC[C@@H](N)Cc4ccccc4)cnc3-c3ccccc3OCc3cccc(F)c3)cc12 | 91% (active) | 55% (active) | -2% | 91% (active) | inactive | inactive | inactive | inactive |
| Cc1cccc2[nH]c(-c3ccc(-c4ccc(NC(=O)Nc5cccc(C#N)c5)cc4)cc3)nc12 | 100% (active) | 28% | 6% | 101% (active) | inactive | inactive | inactive | inactive |
